From PubChem BioAssay AID1159580 (chemical genetic matrix, 2015)
Values joined by “and” are separate entries in the source; they are usually repeats but may differ in a detail not shown here. Equal values may be shown once. Among all 5,500 compounds or so, about 2,000 (36%) were called active. Another 18% or so got no clear call; they are omitted. No stated cut-off is given here; in the data, active means normalized growth mostly below about 0.91 (no sharp cut-off); inconclusive means no clear call, values can overlap the other calls; inactive means mostly above about 0.92. This is one part of the list.

Assay: chemical genetic growth profiling, strain panel (AID 1159580);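 further: tested at 20 µM; growth read once vehicle control cultures reached saturation at 30 °C; 1 = growth at the plate median or of vehicle wells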
Conditions: S. cerevisiae deletion strains, growth OD

Measured: normalized growth

COc1cc2ccc(=O)oc2c(O)c1O
inactive: locus YBR021W, strain FUR4, stronger effect = lower value 1.03 | locus YBR229C, strain ROT2, stronger effect = lower value 0.957 | locus YCL029C, strain bik1, stronger effect = lower value 1.01 | locus YDL035C, strain GPR1, stronger effect = lower value 1.01 | locus YDL074C, strain BRE1, stronger effect = lower value 1.05 | locus YDL101C, strain DUN1, stronger effect = lower value 0.984 | locus YDL185W, strain tfp1, stronger effect = lower value 0.983 | locus YDL192W, strain arf1, stronger effect = lower value 1 | locus YDR101C, strain arx1, stronger effect = lower value 1.01 | locus YDR162C, strain NBP2, stronger effect = lower value 0.934 | locus YDR318W, strain mcm21, stronger effect = lower value 0.992 | locus YDR388W, stronger effect = lower value 1 | locus YDR502C, strain sam2, stronger effect = lower value 0.986 | locus YEL061C, strain CIN8, stronger effect = lower value 0.995 | locus YER110C, stronger effect = lower value 0.995 | locus YER155C, strain BEM2, stronger effect = lower value 1.03 | locus YER167W, strain BCK2, stronger effect = lower value 1.01 | locus YGL078C, strain dbp3, stronger effect = lower value 1.01 | locus YGL086W, strain mad1, stronger effect = lower value 1.04 | locus YGL248W, strain PDE1, stronger effect = lower value 0.979 | locus YGR078C, strain PAC10, stronger effect = lower value 0.98 | locus YGR135W, strain pre9, stronger effect = lower value 0.966 | locus YGR252W, strain gcn5, stronger effect = lower value 0.959 | locus YHR030C, strain SLT2, stronger effect = lower value 1.01 and 1.04 | locus YHR079C, strain IRE1 (second series), stronger effect = lower value 0.996 | locus YHR079C, strain IRE1, stronger effect = lower value 1.03 | locus YHR094C, strain hxt1, stronger effect = lower value 0.987 | locus YHR129C, strain ARP1, stronger effect = lower value 0.995 | locus YHR200W, strain rpn10, stronger effect = lower value 0.988 | locus YIL066C, strain RNR3, stronger effect = lower value 0.996 | locus YIL073C, strain SPO22, stronger effect = lower value 0.997 | locus YIL125W, strain kgd1, stronger effect = lower value 1 | locus YIR030C, strain dcg1, stronger effect = lower value 1 | locus YJL095W, strain BCK1, stronger effect = lower value 0.956 and 1.01 | locus YJL134W, strain LCB3, stronger effect = lower value 1 | locus YJL168C, strain set2, stronger effect = lower value 0.992 | locus YJL187C, strain SWE1 (second series), stronger effect = lower value 0.991 | locus YJR043C, strain POL32, stronger effect = lower value 1.01 | locus YJR066W, strain TOR1, stronger effect = lower value 0.978 | locus YJR075W, strain HOC1, stronger effect = lower value 1.01 | locus YKL068W, stronger effect = lower value 0.982 | locus YKL085W, strain MDH1 (second series), stronger effect = lower value 1 | locus YKL085W, strain MDH1, stronger effect = lower value 1 | locus YKR001C, strain vps1, stronger effect = lower value 1 | locus YLR039C, strain RIC1, stronger effect = lower value 1 | locus YLR058C, strain SHM2, stronger effect = lower value 1 | locus YLR102C, strain apc9, stronger effect = lower value 1 | locus YLR113W, strain HOG1, stronger effect = lower value 0.984 | locus YLR262C, strain YPT6, stronger effect = lower value 0.955 | locus YLR268W, strain sec22, stronger effect = lower value 1.03 | locus YLR330W, strain CHS5, stronger effect = lower value 1 | locus YLR342W, strain FKS1 (second series), stronger effect = lower value 1.06 | locus YLR371W, strain rom2, stronger effect = lower value 0.981 | locus YLR418C, strain cdc73, stronger effect = lower value 0.971 | locus YML016C, strain PPZ1, stronger effect = lower value 0.996 | locus YML032C, strain rad52, stronger effect = lower value 1.01 | locus YML124C, strain tub3, stronger effect = lower value 0.997 | locus YMR078C, strain ctf18, stronger effect = lower value 0.991 | locus YMR223W, strain ubp8, stronger effect = lower value 1.01 | locus YMR307W, strain GAS1, stronger effect = lower value 1.05 | locus YNL067W, strain RPL9B, stronger effect = lower value 0.983 | locus YNL128W, strain TEP1, stronger effect = lower value 0.96 | locus YNL183C, strain NPR1, stronger effect = lower value 0.976 | locus YNL233W, strain BNI4, stronger effect = lower value 1 | locus YNL250W, strain rad50, stronger effect = lower value 1 | locus YNL271C, strain bni1, stronger effect = lower value 1 | locus YNL298W, strain CLA4, stronger effect = lower value 0.997 | locus YNL307C, strain MCK1, stronger effect = lower value 1.01 | locus YNL322C, strain KRE1, stronger effect = lower value 0.99 | locus YNR052C, strain pop2, stronger effect = lower value 0.993 | locus YOL006C, strain TOP1, stronger effect = lower value 1.11 | locus YOL012C, strain htz1 0.802 | locus YOL147C, strain pex11, stronger effect = lower value 1.01 | locus YOR061W, strain CKA2, stronger effect = lower value 0.988 | locus YOR069W, strain VPS5, stronger effect = lower value 1.01 | locus YOR136W, strain idh2, stronger effect = lower value 1.01 | locus YOR144C, strain elg1, stronger effect = lower value 0.994 | locus YOR184W, strain ser1, stronger effect = lower value 0.983 | locus YOR231W, strain MKK1, stronger effect = lower value 1.01 | locus YOR316C, strain cot1, stronger effect = lower value 0.997 | locus YPL256C, strain CLN2, stronger effect = lower value 1.03 | locus YPR119W, strain clb2, stronger effect = lower value 0.991 | locus YPR141C, strain kar3, stronger effect = lower value 0.997 | locus YPR163C, strain tif3, stronger effect = lower value 0.985 | locus YPR167C, strain met16, stronger effect = lower value 0.994 | strain wtn01, stronger effect = lower value 1.03
active: locus YKL009W, strain mrt4, stronger effect = lower value 1.13 [resistant]
